Experimental findings from PubChem BioAssay (NCATS) are described below.

Records with an inconclusive call do not appear. Values without a mark were called inactive. The source made the active and inactive calls. The call rests on the fitted dose curve; in most records, active means well fitted inhibition curve with a large enough effect; inconclusive means small, poorly fitted or top-dose-only effect; inactive means flat fitted curve, though single readings scatter.
Potency means the concentration at half of the fitted maximal effect.

One assay concerns TAB109. In words: qHTS profiling for inhibitors of Plasmodium falciparum proliferation (AID 504749). Further: nearly all actives have a fitted effect of over 60% in size.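 On activity, negative = inhibition: 0% = DMSO vehicle and full inhibition = artemisinin control.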 The note with it: P. falciparum in erythrocytes, SYBR Green DNA, 72 h; series mostly up to 28.7 µM; activity, negative = inhibition: at the top concentration. The procedure, abridged: (§1)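 Readout was DNA-dye fluorescence from lysed cultures, ex 485/em 535 nm. Parasitized red cells had grown 72 h with compound; data scaled between 0.29 uM artemisinin and DMSO wells and corrected using vehicle-only plates.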
In general terms: Quantitative high-throughput screening tests each substance at several concentrations.
`O=P(O)(O)OC[C@H]1O[C@](O)(COP(=O)(O)O)[C@@H](O)[C@@H]1O`: the “activity, negative = inhibition” value is -2.69%.

With `NC(=O)Oc1ccc(Cc2ccccc2)cc1`, the “activity, negative = inhibition” value was 8.34%.

In the case of `O=C(O)CCC(=O)c1ccc(-c2ccccc2)cc1`, the “activity, negative = inhibition” value is 2.13% [at 12.8 µM].

With `COc1cc(NCCCC(C)N)c2ncccc2c1` (stereo not given), the Potency is 4.47 µM (active).

Regarding `CCCOc1cc(N)ccc1C(=O)OCCN(CC)CC`, the “activity, negative = inhibition” value is -4.97% [at 12.8 µM].

Take `CCCCCCCCCCCCOCCCN`: the “activity, negative = inhibition” value is 4.11%.

Consider `O=S(=O)(O)CC(S)CS` (stereo not given), for which the “activity, negative = inhibition” value was -27.6%.

Take `O=C1[O][Bi][O]c2ccccc21`: the “activity, negative = inhibition” value was 18.3%.

`Cc1ccc(S(=O)(=O)O)cc1C`: the “activity, negative = inhibition” value is 19.8%.

With `CN1C(=O)C[C@@H](C(=O)N[C@@H](Cc2cnc[nH]2)C(=O)N2CCC[C@H]2C(N)=O)NC1=O`, the “activity, negative = inhibition” value was 9.2%.

On to `Cc1cc(-c2ccc(N=Nc3ccc4c(S(=O)(=O)O)cc(S(=O)(=O)O)c(N)c4c3O)c(C)c2)ccc1N=Nc1ccc2c(S(=O)(=O)O)cc(S(=O)(=O)O)c(N)c2c1O`, for which the “activity, negative = inhibition” value was 4.19%.

On to `NC(=S)NS(=O)(=O)c1ccc(N)cc1`, for which the “activity, negative = inhibition” value is 2.21%.

On to `COC(=O)CC[C@H](N)C(=O)O`, for which the “activity, negative = inhibition” value was 6.31%.

In the case of `Cc1nc(NS(=O)(=O)c2ccc(N)cc2)nc(C)c1Br`, the “activity, negative = inhibition” value is 6.82%.

As to `NCC(O)CC(=O)O` (stereo not given), the “activity, negative = inhibition” value is 1.86%.

Turning to `CCCCCCCCCCCC(=O)N(CCO)CCO`, the “activity, negative = inhibition” value is -7.52%.

On to `CC(C)(COP(=O)(O)OP(=O)(O)OC[C@H]1O[C@@H](n2cnc3c(N)ncnc32)[C@H](O)[C@@H]1OP(=O)(O)O)C(O)C(=O)NCCC(=O)NCCS` (stereo not given in full), for which the “activity, negative = inhibition” value was 7.64%.

On to `COc1ccc(/C=C/C(=O)OCCC(C)C)cc1`, for which the “activity, negative = inhibition” value is 6.29%.

With `O=C1c2ccccc2CN2C(=O)c3ccccc3CN12`, the “activity, negative = inhibition” value was -1.37%.

For `CC1=CC(=O)NS(=O)(=O)O1`, the “activity, negative = inhibition” value was 7.46%.

Consider `CC(CNC(=O)c1cccnc1)NC(=O)c1cccnc1` (stereo not given), for which the “activity, negative = inhibition” value was 2.66%.

In the case of `CC(C)(C)CC(C)(C)c1cc(Cc2cc(C(C)(C)CC(C)(C)C)cc(-n3nc4ccccc4n3)c2O)c(O)c(-n2nc3ccccc3n2)c1`, the “activity, negative = inhibition” value is 9.3%.

Consider `CCCCC(CC)COS(=O)(=O)O` (stereo not given), for which the “activity, negative = inhibition” value is 13.5%.

In the case of `CCc1ccc(S(=O)(=O)O)cc1`, the “activity, negative = inhibition” value was -4.36%.

For `CO[C@H]1C[C@@H]2CC[C@@H](C)[C@@](O)(O2)C(=O)C(=O)N2CCCC[C@H]2C(=O)O[C@H]([C@H](C)C[C@@H]2CC[C@@H](OC(=O)C(C)(CO)CO)[C@H](OC)C2)CC(=O)[C@H](C)/C=C(\C)[C@@H](O)[C@@H](OC)C(=O)[C@H](C)C[C@H](C)/C=C/C=C/C=C/1C`, the “activity, negative = inhibition” value was 4.78%.

As for `CN1C(=O)OC(C)(C)C1=O`, the “activity, negative = inhibition” value was 8.16% [at 12.8 µM].

As for `CC(=O)[C@H]1CC[C@H]2[C@@H]3C=CC4=CC(=O)CC[C@@]4(C)[C@H]3CC[C@]12C`, the “activity, negative = inhibition” value is -0.552% [at 12.8 µM].

For the compound `CCC(C)[C@@H](N)C(=O)O` (stereo not given in full), the “activity, negative = inhibition” value is 6.42%.

Take `O=C(O)C1=C(CSc2nnnn2CS(=O)(=O)O)CS[C@@H]2[C@H](NC(=O)[C@H](O)c3ccccc3)C(=O)N12`: the “activity, negative = inhibition” value is -2.16%.

Take `CCCCO`: the “activity, negative = inhibition” value is 11.6%.

Take `NC(=O)[C@@H]1CCCN1C(=O)[C@H](Cc1cnc[nH]1)NC(=O)[C@@H]1CCC(=O)N1`: the “activity, negative = inhibition” value was 9.62%.

Consider `CCOc1ccc(S(=O)(=O)O)c2cccnc12`, for which the “activity, negative = inhibition” value is 13.4%.

For `[O-][N+](=Nc1ccccc1)c1ccccc1`, the “activity, negative = inhibition” value is 10.2%.

With `CN[C@@H]1[C@H](O[C@H]2[C@H](O[C@H]3[C@H](O)[C@@H](O)[C@H](N=C(N)N)[C@@H](O)[C@@H]3N=C(N)N)O[C@@H](C)[C@]2(O)C=O)O[C@@H](CO)[C@H](O)[C@H]1O`, the “activity, negative = inhibition” value is 0.128%.

For `CCC(O)c1ccccc1` (stereo not given), the “activity, negative = inhibition” value is 10%.

Take `NC(=O)[C@H]1O[C@@H](O)[C@H](O)[C@@H](O)[C@@H]1O`: the “activity, negative = inhibition” value is 6.73%.

`CCN(CC)CCOC(=O)c1cccnc1`: the “activity, negative = inhibition” value was -2.22%.

On to `CCOC(C)OCC`, for which the “activity, negative = inhibition” value was -1.18%.

Take `NC(=O)C1c2ccccc2CCc2ccccc21`: the “activity, negative = inhibition” value is -5.31%.

`Nc1nc(=O)n([C@@H]2CS[C@H](CO)O2)cc1F`: the “activity, negative = inhibition” value was -0.0071%.

Another assay relates to TAB113. The assay is described as above. The note with it: P. falciparum in erythrocytes, SYBR Green DNA, 72 h; series mostly up to 28.7 µM; activity, negative = inhibition: at the top concentration. In outline:
as §1
With `O=P(O)(O)OC[C@H]1O[C@](O)(COP(=O)(O)O)[C@@H](O)[C@@H]1O`, the “activity, negative = inhibition” value is 1.24%.

On to `NC(=O)Oc1ccc(Cc2ccccc2)cc1`, for which the “activity, negative = inhibition” value is 12%.

`O=C(O)CCC(=O)c1ccc(-c2ccccc2)cc1`: the “activity, negative = inhibition” value was 8.8% [at 12.8 µM].

In the case of `COc1cc(NCCCC(C)N)c2ncccc2c1` (stereo not given), the Potency is 8.91 µM (active).

Turning to `CCCOc1cc(N)ccc1C(=O)OCCN(CC)CC`, the “activity, negative = inhibition” value was 2.37% [at 12.8 µM].

For `CCCCCCCCCCCCOCCCN`, the “activity, negative = inhibition” value was 15.6%.

For the compound `O=S(=O)(O)CC(S)CS` (stereo not given), the “activity, negative = inhibition” value was 0.796%.

In the case of `O=C1[O][Bi][O]c2ccccc21`, the “activity, negative = inhibition” value was 4.38%.

For the compound `Cc1ccc(S(=O)(=O)O)cc1C`, the “activity, negative = inhibition” value was 2.63%.

`CN1C(=O)C[C@@H](C(=O)N[C@@H](Cc2cnc[nH]2)C(=O)N2CCC[C@H]2C(N)=O)NC1=O`: the “activity, negative = inhibition” value was 0.252%.

Regarding `Cc1cc(-c2ccc(N=Nc3ccc4c(S(=O)(=O)O)cc(S(=O)(=O)O)c(N)c4c3O)c(C)c2)ccc1N=Nc1ccc2c(S(=O)(=O)O)cc(S(=O)(=O)O)c(N)c2c1O`, the “activity, negative = inhibition” value was 0.0728%.

Regarding `NC(=S)NS(=O)(=O)c1ccc(N)cc1`, the “activity, negative = inhibition” value was 3.86%.

As to `COC(=O)CC[C@H](N)C(=O)O`, the “activity, negative = inhibition” value was 6.98%.

For the compound `Cc1nc(NS(=O)(=O)c2ccc(N)cc2)nc(C)c1Br`, the “activity, negative = inhibition” value is 0.97%.

As for `NCC(O)CC(=O)O` (stereo not given), the “activity, negative = inhibition” value was 3.74%.

Regarding `CCCCCCCCCCCC(=O)N(CCO)CCO`, the “activity, negative = inhibition” value was 16.3%.

For `CC(C)(COP(=O)(O)OP(=O)(O)OC[C@H]1O[C@@H](n2cnc3c(N)ncnc32)[C@H](O)[C@@H]1OP(=O)(O)O)C(O)C(=O)NCCC(=O)NCCS` (stereo not given in full), the “activity, negative = inhibition” value is 20%.

On to `COc1ccc(/C=C/C(=O)OCCC(C)C)cc1`, for which the “activity, negative = inhibition” value is 11%.

`O=C1c2ccccc2CN2C(=O)c3ccccc3CN12`: the “activity, negative = inhibition” value was 0.705%.

Turning to `CC1=CC(=O)NS(=O)(=O)O1`, the “activity, negative = inhibition” value is 12.4%.

On to `CC(CNC(=O)c1cccnc1)NC(=O)c1cccnc1` (stereo not given), for which the “activity, negative = inhibition” value was 4.89%.

For `CC(C)(C)CC(C)(C)c1cc(Cc2cc(C(C)(C)CC(C)(C)C)cc(-n3nc4ccccc4n3)c2O)c(O)c(-n2nc3ccccc3n2)c1`, the “activity, negative = inhibition” value was 4.71%.

In the case of `CCCCC(CC)COS(=O)(=O)O` (stereo not given), the “activity, negative = inhibition” value is 5.06%.

As to `CCc1ccc(S(=O)(=O)O)cc1`, the “activity, negative = inhibition” value is 1.35%.

As for `CO[C@H]1C[C@@H]2CC[C@@H](C)[C@@](O)(O2)C(=O)C(=O)N2CCCC[C@H]2C(=O)O[C@H]([C@H](C)C[C@@H]2CC[C@@H](OC(=O)C(C)(CO)CO)[C@H](OC)C2)CC(=O)[C@H](C)/C=C(\C)[C@@H](O)[C@@H](OC)C(=O)[C@H](C)C[C@H](C)/C=C/C=C/C=C/1C`, the “activity, negative = inhibition” value was 1.93%.

As to `CN1C(=O)OC(C)(C)C1=O`, the “activity, negative = inhibition” value is -0.544% [at 12.8 µM].

Consider `CC(=O)[C@H]1CC[C@H]2[C@@H]3C=CC4=CC(=O)CC[C@@]4(C)[C@H]3CC[C@]12C`, for which the “activity, negative = inhibition” value is 1.31% [at 12.8 µM].

Take `CCC(C)[C@@H](N)C(=O)O` (stereo not given in full): the “activity, negative = inhibition” value was 4.98%.

Regarding `O=C(O)C1=C(CSc2nnnn2CS(=O)(=O)O)CS[C@@H]2[C@H](NC(=O)[C@H](O)c3ccccc3)C(=O)N12`, the “activity, negative = inhibition” value is -2.34%.

For the compound `CCCCO`, the “activity, negative = inhibition” value was 2.99%.

For the compound `NC(=O)[C@@H]1CCCN1C(=O)[C@H](Cc1cnc[nH]1)NC(=O)[C@@H]1CCC(=O)N1`, the “activity, negative = inhibition” value is 1.71%.

Turning to `CCOc1ccc(S(=O)(=O)O)c2cccnc12`, the “activity, negative = inhibition” value is 16.2%.

Consider `[O-][N+](=Nc1ccccc1)c1ccccc1`, for which the “activity, negative = inhibition” value was 10.5%.

As to `CN[C@@H]1[C@H](O[C@H]2[C@H](O[C@H]3[C@H](O)[C@@H](O)[C@H](N=C(N)N)[C@@H](O)[C@@H]3N=C(N)N)O[C@@H](C)[C@]2(O)C=O)O[C@@H](CO)[C@H](O)[C@H]1O`, the “activity, negative = inhibition” value is 8.1%.

Turning to `CCC(O)c1ccccc1` (stereo not given), the “activity, negative = inhibition” value was 9.08%.

As to `NC(=O)[C@H]1O[C@@H](O)[C@H](O)[C@@H](O)[C@@H]1O`, the “activity, negative = inhibition” value is 6.38%.

In the case of `CCN(CC)CCOC(=O)c1cccnc1`, the “activity, negative = inhibition” value is 13.1%.

For `CCOC(C)OCC`, the “activity, negative = inhibition” value is 11.9%.

Consider `NC(=O)C1c2ccccc2CCc2ccccc21`, for which the “activity, negative = inhibition” value was 10.8%.

Take `Nc1nc(=O)n([C@@H]2CS[C@H](CO)O2)cc1F`: the “activity, negative = inhibition” value is 4.94%.
